Source: the supplement of paper PMC10338343
± gives the standard deviation.

system: MILI (PIWIL2) piRISC loaded with L1MC piRNA (26 nt); assay: pre-steady-state target cleavage rate (min^-1); guide: L1MC piRNA 5'p-UAACUAAAUACUAUGCAAGCUGUAGG; MIWI and MILI are mouse PIWI proteins and EfPiwi is from a freshwater sponge; tags in brackets are library labels; higher = faster piRNA-guided slicing of the target; conditions: auxiliary factor: none (no GTSF1)
Procedure, shortened: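 The pre-steady-state cleavage rate was derived from a burst-and-steady-state fit of Cleave-'n-Seq data. For these assays, 1 nM active affinity-purified piRISC loaded with a single synthetic guide was mixed with […] a transcribed, DNA-blocked target RNA library in HEPES–potassium acetate buffer at 33 °C, with or without 500 nM GTSF1 partner protein, for 0–8 or 0–960 min. Sequencing counts of uncleaved targets were normalised to depth and to weakly complementary targets, and k3 was capped at 0.0001 min^-1 after three trials were pooled.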
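Also: 1 nM active piRISC with 0.1 nM target library at 33 °C single turnover.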

Point of comparison: UCCUGGAUGUGCUUGGUUAGUAUUUAGUUA, “pre-steady-state target cleavage rate” value 0.01 ± 0.0025. Against it:
- UCCUGGAUCACGUUGCAUAGUAUUUAGUAA — lower, 0.00365 ± 0.0029
- UCCUGGAUGUCCUUGCAAAGUUUUUAGUUA — lower, 0.00553 ± 0.0019
- UCCUGGUACAGCUUGCAUUGAAUUUAGUUA — within error, 0.00399 ± 0.0037
- UCCUGGAUGUCGAACGUAUCUAUAUUGUUA — lower, < 0.0001
- UCCUGGAUGAGCUUGCAUAGAUUUUAGUUA — lower, 0.00304 ± 0.0029
- UCCUGGAUGUCGAACGUAUGUAUUUAGUAA — lower, < 0.0001
- UCCUGGAUGAGCUUGCUUAGUAUAUAGUUA — within error, 0.00937 ± 0.0029
- UCCUGGAUCAGCUAGCAUAGUUUUUAGUUA — lower, 0.00382 ± 0.0025
- UCCUCCUACACCUUGCAUUGUAUUUAGUUA — within error, 0.0078 ± 0.002
- UCCUGCUACAGGUUGCAUAGUAUUAAGUUA — within error, 0.00616 ± 0.0022
- UCCUGGAUGUCGAUGCAUAGUUAUUAGUUA — lower, 0.0042 ± 0.0022
- UCCUGGAUGUCGAACGUUAGUAUAUUGUUA — lower, < 0.0001
- UCCUGGAACAGCUUGCAAAGUUUUUAGUUA — lower, 0.0029 ± 0.0026
- UCCUCCUAUCAGCUUGCAUAGUAUUUAGUUA — within error, 0.00786 ± 0.0023
- UCCUGGUACAGCUUGCAUAGAUUUUAGUUA — lower, 0.00346 ± 0.0029
- UCCUGGAUGUCGUUUCAUAGUAUUUAGUUA — lower, 0.00464 ± 0.0023
- UCCUGGAUCAGCUUCCUUAGUAUUUAGUUA — lower, 0.00478 ± 0.0016
- UCCUGGAUGAGGUUGCAUAGUAUAUAGUUA — within error, 0.00623 ± 0.0021
